IL2 activator – IL-2 activation. 360,000 compounds, 0.065% hits. activation, % (series mostly up to about 46 µM). IL-2 activation reporter assay, cell-based qHTS; stimulated with anti-CD3/CD4/CD28 beads; in transgenic mouse T cells; in the data active = activation above about 50%; inconclusive = mostly about 30% to 49%; also: 0% is about no effect
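Unstimulated transgenic mouse T cells preincubated 60 min with compound, then stimulated with anti-CD3/anti-CD4-coated beads plus anti-CD28 for 18 h at 37 degrees C. IL-2 response read as EGFP and DsRed fluorescence by plate cytometry.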
PKM2 activator – PKM2 (human) enzyme activation; purified PKM2, Kinase-Glo ATP luminescence, activation; response scale: 0% is enzyme alone, no compound; P14618; 260,000 compounds, 0.34% hits; AID 1631; Potency, µM (highest dose often 57.5 µM), without a hit: at the top dose activation, most hits filed as activators; also: potency is read from the fitted curve at half-maximal effect; % is scaled to controls: 0 for no effect and ±100 for the full control effect; nearly all actives have a fitted effect of over 55% in size
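Kinase-Glo luminescence reports ATP generated from ADP (0.1 mM) and PEP (0.5 mM) by purified hPK-M2 after 1 h at room temperature, pH 7.2 imidazole buffer; intermediate enzyme activity allows detecting inhibitors and activators.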
NPSR antagonist – neuropeptide S receptor (human) antagonism, cAMP | Potency, µM (top dose mostly 38.3 µM), for inactives: at the top dose activity change, negative = inhibition, hits mostly inhibitors | Q6W5P4 | 220,000 compounds, 1% hits | CHO-NPSR cells, cAMP TR-FRET, antagonist mode; also: potency is read from the fitted curve at half-maximal effect; % is scaled to controls: 0 for no effect and ±100 for the full control effect; nearly all actives have a fitted effect of over 50% in size
Target sequence (Q6W5P4 whole entry, looked up): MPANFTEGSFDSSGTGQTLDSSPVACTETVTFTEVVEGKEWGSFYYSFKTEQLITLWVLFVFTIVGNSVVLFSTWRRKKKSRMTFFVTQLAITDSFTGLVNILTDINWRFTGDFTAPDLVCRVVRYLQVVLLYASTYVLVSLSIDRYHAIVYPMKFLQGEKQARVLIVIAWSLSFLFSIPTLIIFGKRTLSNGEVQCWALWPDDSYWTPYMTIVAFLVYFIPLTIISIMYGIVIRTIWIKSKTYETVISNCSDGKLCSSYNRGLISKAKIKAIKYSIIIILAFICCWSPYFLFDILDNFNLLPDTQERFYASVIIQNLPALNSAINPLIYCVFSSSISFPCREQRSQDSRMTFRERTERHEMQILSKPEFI
ClpP mod – qHTS Assay for Activators of ClpP | purified B. subtilis ClpP, FRET peptide cleavage, 20 min | Potency, µM (top dose mostly 57.5 µM), inactives show at the highest dose activity change, negative = active | 340,000 compounds, 1.9% hits | AID 651965, 2013; active = well fitted falling curve with a large enough effect; inconclusive = small, poorly fitted or top-dose-only effect; inactive = no such curve, though single readings can be large or run the other way; also: potency is read from the fitted curve at half-maximal effect; the source files actives as falling curves though it sought activators and does not explain the sign; nearly all actives have a fitted effect of over 65% in size
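Buffer: 100 mM Tris/HCl pH8, 100 mM KCl, 0.05% low protease BSA, 2.5% glycerol, 0.01% Tween-20. ClpP 10 microg/mL final; 20 min RT; delta FRET normalized to ADEP and DMSO controls.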
* = called active by the depositor; u = inconclusive; x = no result shown; ! = not confirmed by another sample; [ ] = dose if it differs, or a comment. Shown are actives, neighbours in structure and some others; about 2% of the full set was active somewhere. Unless noted, calls follow the shape of the dose curve; as a rule, active = well fitted curve in the direction sought with a large enough effect; inconclusive = small, poorly fitted or top-dose-only effect, or another doubt; inactive = no such curve, though single readings can be large; an effect the other way counts as inactive or inconclusive.

SMILES | IL2 activator | PKM2 activator | NPSR antagonist | ClpP mod
Clc1ccccc1C1Nc2cccc3cccc(c23)N1 | 0 | 1% | x | -1%
COc1ccc2c(COC(=O)[C@@H]3CCCN3S(=O)(=O)c3ccc(Cl)cc3)cc(=O)oc2c1 | -1 | x | x | 25µM*
Cc1cc(C2C(C#N)=C(N)Oc3n[nH]c(C)c32)c(C)s1 (stereo not drawn) | 0 | 10% | 0%[46.1 µM] | 18µM*
CCNC(=O)OCC(CC)NC(=O)OCC(C)C (stereo not drawn) | 0 | -3% | -13%[46.1 µM] | 1%
Cc1cc(C)c2cc(CN(CCCO)S(=O)(=O)c3ccccc3F)c(=O)[nH]c2c1 | 1 | 4% | x | x
Cc1ccc(OCc2ccc(-c3nc(C#N)c(NCc4ccccc4Cl)o3)o2)cc1 | x | x | x | 25µM*
Cc1[nH]cnc1CSCc1ccc(Cl)cc1 | 2 | 4% | 19% | -6%
Cc1ccc(C)c(NC(=O)C2CCN(c3ncnc4c3nc3n4CCCCC3)CC2)c1 | x | x | x | -1%
N#C/C(=C\c1ccc(OC(=O)c2cccs2)cc1)c1nc2ccccc2[nH]1 | 2 | -1% | -37% | 28µM*
Cc1ccc(C)c(NC(=O)CCc2nnc3ccc(N4CCCCC4)nn23)c1 | -2 | x | x | -2%
CCOC(=O)N1CCN(c2ccc(S(=O)(=O)N3CCOCC3)cn2)CC1 | -3 | x | x | 28µM*
CN(C)C(CNC(=O)C1CCN(S(=O)(=O)c2cccc(Cl)c2Cl)CC1)c1ccccc1 (stereo not drawn) | 0 | x | x | x
CCOC(=O)c1c(-c2ccccc2)oc2ccc(OCC(O)CNCCN(C)C)cc12 (stereo not drawn) | -3 | x | x | 35µM*
O=C1COc2ccc(S(=O)(=O)N3CCc4ccccc43)cc2N1 | 2 | 14µM* | -1% | 1%
Cc1nn2c(N3CCCC3)c3c(nc2c1-c1ccccc1)CCC3 | 9 | -8% | -22% | x
CCOC(=O)c1nc(N)c(C(=O)OCC)[nH]1 | -3 | 0% | -10%[46.1 µM] | 14µM*
Cc1c(C(=O)Nc2cccc(-c3nc4ccccc4s3)c2)oc2ccccc12 | x | x | x | 22µM*
COCCNC(=O)Cn1nc(N2CCN(c3ccccc3OC)CC2)ccc1=O | x | x | x | 2%
O=C1Nc2ccccc2C(=O)N2CCCCC12 (stereo not drawn) | 0 | -2% | 0% | -4%
COc1cccc(OCc2cc(C3Nc4ccccc4C(=O)N3Cc3ccco3)ccc2OC)c1 (stereo not drawn) | 1 | 7.9µM* | u | u
COc1cccc(Cn2cccc(NC(=O)Nc3cccc(C#N)c3)c2=O)c1 | -1 | -9% | -9% | 28µM*
Cc1cc(C)n(-c2cc(N3CCN(S(=O)(=O)c4ccc5ccccc5c4)CC3)ccc2[N+](=O)[O-])n1 | 0 | 1% | -28%[46.1 µM] | 2%
COc1cc2c(cc1OC)C(c1ccc(-c3ccccc3Cl)o1)=NCC2 | -1 | -2% | u | -18%
Cc1ccc(C2NC(=O)c3c(sc4c3CCN(C)C4)N2)s1 (stereo not drawn) | 2 | 1% | -27%[46.1 µM] | 25µM*
Cc1ccc(NS(=O)(=O)c2cccc(C(=O)NCC3(N(C)C)CCCCC3)c2)cc1 | 0 | -3% | 10µM* | 2%
Cc1c(C(=O)O)c(-c2ccccc2)nn1-c1ccccc1 | 0 | -15% | -4%[46.1 µM] | 16µM*
COc1ccc(-c2cc(OC(=O)c3ccc(Cl)cc3)c3c(C)oc(C)c3c(=O)c2)cc1 | x | x | x | -2%
O=C1C2C3C=CC(C3)C2C(=O)N1CCN1CCN(S(=O)(=O)/C=C/c2ccccc2)CC1 (stereo not drawn) | 2 | -10% | -2% | x
COc1ccc(CNC(=O)c2cc3cccc4c3n2CC(C)S4)c(OC)c1 (stereo not drawn) | x | x | x | 14µM*
Cc1cc(N2CCOCC2)nc2ccc(NC(=O)C3CCC(C)CC3)cc12 (stereo not drawn) | -6 | 2% | 1%[46.1 µM] | 14µM*

From PubChem
